Measured values as given in PubChem BioAssay (NCI).
“And” between values parts separate entries of the source, which are not always exact repeats. Equal entries are not always repeated. Compounds without any hit were thinned out: in the full panel of roughly 79,000, 15% have a hit. Some structures have more than one record in an assay (separate samples or runs), and their calls can disagree. The source made the active and inactive calls. No stated cut-off is given here; in the data, active means growth inhibition above about 70%; inactive means the rest.

Experiments:
[1] = NCI Yeast Anticancer Drug Screen. Data for the rad52 strain (AID 147);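 further: 0% = growth of vehicle-treated control cultures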; conditions: S. cerevisiae rad52 mutant growth inhibition, stronger effect = higher value
Outline: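 Growth of repair-deficient yeast cells was compared between compound-treated and vehicle-treated cultures to give percent inhibition.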

[2] = NCI Yeast Anticancer Drug Screen. Data for the rad50EPP+ strain (AID 151);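 further: 0% = growth of vehicle-treated control cultures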; conditions: S. cerevisiae rad50 mutant strain, stronger effect = higher value
Outline: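 Measured: growth inhibition of rad50EPP+ yeast. Reference: vehicle-treated controls. Screen uses strains with defined genetic alterations in DNA damage repair or cell cycle control.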

[3] = NCI Yeast Anticancer Drug Screen. Data for the rad50 strain (AID 155);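 further: 0% = growth of vehicle-only cultures of the same strain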; conditions: S. cerevisiae rad50 strain growth inhibition, stronger effect = higher value
Outline: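 Yeast carrying a defined DNA repair defect were exposed to test compounds, and growth was compared with vehicle-treated controls to give percent inhibition.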

[4] = NCI Yeast Anticancer Drug Screen. Data for the mec2-1 strain (AID 157); conditions: S. cerevisiae mec2-1 strain, stronger effect = higher value
Outline: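 Compounds were applied to mec2-1 yeast cells. Their growth was then compared with that of vehicle-treated cultures to give growth inhibition.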

[5] = NCI Yeast Anticancer Drug Screen. Data for the rad14 strain (AID 159);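 further: 0% = growth of vehicle-treated control cultures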; conditions: S. cerevisiae rad14 strain growth inhibition, stronger effect = higher value
Outline: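 Yeast cells carrying a defined DNA-repair defect were exposed to compounds, and growth inhibition was calculated relative to vehicle-treated control cultures.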

[6] = NCI Yeast Anticancer Drug Screen. Data for the sgs1 mgt1 strain (AID 161);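 further: 0% = growth of cultures given vehicle only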; conditions: S. cerevisiae sgs1 mgt1 strain, stronger effect = higher value
Outline: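 This yeast growth screen uses a strain with defined DNA-repair lesions; compound-treated growth is compared with vehicle-treated growth.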

[7] = NCI Yeast Anticancer Drug Screen. Data for the CLN2oe strain (AID 163);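 further: 0% = growth of vehicle-only control cultures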; conditions: S. cerevisiae CLN2oe strain, stronger effect = higher value
Outline: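 Cells of an engineered yeast line with disturbed cell-cycle regulation are treated with compound. Inhibition of growth is then calculated relative to the vehicle-treated reference.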

[8] = NCI Yeast Anticancer Drug Screen. Data for the cln2 rad14 strain (AID 165);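 further: 0% = growth equal to vehicle treated cultures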; conditions: S. cerevisiae cln2 rad14 strain, stronger effect = higher value
Outline: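 Strain: cln2 rad14 yeast, altered in cell cycle control and DNA damage repair. Read-out: growth inhibition vs vehicle.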

[9] = NCI Yeast Anticancer Drug Screen. Data for the bub3 strain (AID 167); conditions: S. cerevisiae bub3 mutant strain, stronger effect = higher value
Outline: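 Compounds were applied to a genetically altered yeast strain carrying a cell-cycle control defect. Growth inhibition was scored against vehicle-treated controls.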

[10] = NCI Yeast Anticancer Drug Screen. Data for the wt2 strain (AID 169);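 further: 0% = growth of vehicle-treated yeast cultures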; conditions: S. cerevisiae wt2 strain growth inhibition, stronger effect = higher value
Outline: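 Growth of compound-treated yeast is measured and expressed as inhibition relative to vehicle-only controls.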

[11] = NCI Yeast Anticancer Drug Screen. Data for the mlh1 strain (AID 171);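 further: 0% = growth of vehicle-treated control cultures of the same strain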; conditions: S. cerevisiae mlh1 strain growth inhibition, stronger effect = higher value
Outline: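 Test agents were incubated with yeast bearing a defined DNA damage repair or cell cycle control alteration; values are growth inhibition normalised to vehicle-treated cultures.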

[12] = NCI Yeast Anticancer Drug Screen. Data for the sgs1 strain (AID 173);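 further: 0% = growth of vehicle-only control cultures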; conditions: S. cerevisiae sgs1 mutant, stronger effect = higher value
Outline: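 Strain with an altered DNA repair or cell cycle pathway exposed to compound. Growth then measured. Value = inhibition versus vehicle control.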

[13] = NCI Yeast Anticancer Drug Screen. Data for the mlh1 rad18 strain (AID 175); conditions: S. cerevisiae mlh1 rad18 strain growth inhibition, stronger effect = higher value
Outline: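 A repair-deficient yeast strain is exposed to test compound, and growth is scored relative to vehicle-treated controls.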

[14] = NCI Yeast Anticancer Drug Screen. Data for the rad18 strain (AID 177); conditions: S. cerevisiae rad18 mutant growth inhibition, stronger effect = higher value
Outline: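 DNA-repair-defective yeast; compound treatment; growth inhibition scored against vehicle.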

[15] = NCI Yeast Anticancer Drug Screen. Data for the wt1 strain (AID 149);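 further: 0% = growth of vehicle-treated wt1 cultures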; conditions: S. cerevisiae wt1 strain (SPY 50644) growth inhibition, stronger effect = higher value
Outline: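 Yeast wt1 strain exposed to compounds; growth inhibition measured relative to vehicle-treated controls.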

[16] = at 5.0 µM (retest, dose inferred, filed as 0.5)
[17] = at 50.0 µM (retest, dose inferred, filed as 5.0)

Measured: growth inhibition

COc1ccc(SCc2cc(OC)ccc2OC)cc1
active: [9]; [17] 73%
inactive: [1]; at 1.2 µM 0% | [1]; at 3.7 µM 2% | [1]; at 11.0 µM 4% | [1]; at 33.0 µM 3% | [1]; at 100.0 µM 3% | [2]; at 1.2 µM 15% | [2]; at 3.7 µM 18% | [2]; at 11.0 µM 27% | [2]; at 33.0 µM 30% | [2]; at 100.0 µM 18% | [3]; at 1.2 µM 0% | [3]; at 3.7 µM 1% | [3]; [16] -8% | [3]; at 11.0 µM 2% | [3]; at 33.0 µM 2% | [3]; [17] 66% | [3]; at 50.0 µM 60.5% | [3]; at 100.0 µM 3% | [4]; at 1.2 µM -1% | [4]; at 3.7 µM -7% | [4]; [16] -26% | [4]; at 11.0 µM -6% | [4]; at 33.0 µM -9% | [4]; [17] 14% | [4]; at 50.0 µM 13.9% | [4]; at 100.0 µM -3% | [5]; at 1.2 µM 0% | [5]; at 3.7 µM -2% | [5]; at 11.0 µM -3% | [5]; at 33.0 µM 0% | [5]; at 100.0 µM 2% | [6]; [16] -27% | [6]; [17] 37% | [6]; at 50.0 µM 67% | [7]; at 1.2 µM -4% | [7]; at 3.7 µM -9% | [7]; at 11.0 µM -6% | [7]; at 33.0 µM -8% | [7]; at 100.0 µM -2% | [8]; [16] -25% | [8]; [17] 58% | [8]; at 50.0 µM 20.1% | [9]; at 1.2 µM 3% | [9]; at 3.7 µM 13% | [9]; [16] -17% | [9]; at 11.0 µM 24% | [9]; at 33.0 µM 21% | [9]; at 50.0 µM 61.3% | [9]; at 100.0 µM 14% | [10]; at 1.2 µM -2% | [10]; at 3.7 µM 0% | [10]; at 11.0 µM -2% | [10]; at 33.0 µM 0% | [10]; at 100.0 µM 1% | [11]; at 1.2 µM -2% | [11]; at 3.7 µM -4% | [11]; at 11.0 µM 0% | [11]; at 33.0 µM -4% | [11]; at 100.0 µM 0% | [12]; at 1.2 µM -2% | [12]; at 3.7 µM -4% | [12]; at 11.0 µM -2% | [12]; at 33.0 µM -2% | [12]; at 100.0 µM 0% | [13]; [16] -16% | [13]; [17] 67% | [13]; at 50.0 µM 21.3% | [14]; at 1.2 µM -5% | [14]; at 3.7 µM -5% | [14]; at 11.0 µM -3% | [14]; at 33.0 µM -16% | [14]; at 100.0 µM -1%

CCCCCCCCCCCCCC(=O)OC(C)CCC1CCCO1 (stereo not drawn)
inactive: [1]; at 1.2 µM -2% | [1]; at 3.7 µM 0% | [1]; at 11.0 µM 2% | [1]; at 33.0 µM 1% | [1]; at 100.0 µM -8% | [2]; at 1.2 µM 2% | [2]; at 3.7 µM 2% | [2]; at 11.0 µM -2% | [2]; at 33.0 µM -4% | [2]; at 100.0 µM -6% | [3]; at 1.2 µM 1% | [3]; at 3.7 µM 0% | [3]; [16] 3% | [3]; at 11.0 µM 0% | [3]; at 33.0 µM -7% | [3]; [17] 15% | [3]; at 50.0 µM 19.4% | [3]; at 100.0 µM -4% | [4]; at 1.2 µM 0% | [4]; at 3.7 µM -1% | [4]; [16] 13% | [4]; at 11.0 µM -6% | [4]; at 33.0 µM 1% | [4]; [17] 5% | [4]; at 50.0 µM 23.5% | [4]; at 100.0 µM -1% | [5]; at 1.2 µM -2% | [5]; at 3.7 µM -6% | [5]; at 11.0 µM 0% | [5]; at 33.0 µM 3% | [5]; at 100.0 µM -4% | [7]; at 1.2 µM 1% | [7]; at 3.7 µM 2% | [7]; at 11.0 µM 2% | [7]; at 33.0 µM 4% | [7]; at 100.0 µM 14% | [8]; [17] 39% | [8]; at 50.0 µM 37.1% | [9]; at 1.2 µM 1% | [9]; at 3.7 µM -1% | [9]; [16] 31% | [9]; at 11.0 µM -1% | [9]; at 33.0 µM -1% | [9]; [17] 1% | [9]; at 50.0 µM 34.6% | [9]; at 100.0 µM -1% | [10]; at 1.2 µM -3% | [10]; at 3.7 µM -3% | [10]; at 11.0 µM -2% | [10]; at 33.0 µM -3% | [10]; at 100.0 µM -6% | [11]; at 1.2 µM -1% | [11]; at 3.7 µM 3% | [11]; at 11.0 µM 2% | [11]; at 33.0 µM 3% | [11]; at 100.0 µM 4% | [12]; at 1.2 µM -1% | [12]; at 3.7 µM 1% | [12]; at 11.0 µM 1% | [12]; at 33.0 µM 3% | [12]; at 100.0 µM 1% | [13]; [16] -2% | [13]; [17] 37% | [13]; at 50.0 µM 20.8% | [14]; at 1.2 µM 0% | [14]; at 3.7 µM 1% | [14]; at 11.0 µM -3% | [14]; at 33.0 µM -4% | [14]; at 100.0 µM -5%
active: [8]; [16] 81%

CC(C)c1cccc(O)c(=O)c1
47% (inactive) and 100% (active): [4]; [17]
52% (inactive) and 99% (active): [3]; [17]
36% (inactive) and 99% (active): [6]; [17]
40% (inactive) and 99% (active): [13]; [17]
inactive: [15]; at 1.2 µM -1% | [15]; at 3.7 µM -1% | [15]; at 11.0 µM -1% | [15]; at 33.0 µM 38% | [2]; at 1.2 µM 5% | [2]; at 3.7 µM 8% | [2]; at 11.0 µM -20% | [2]; at 33.0 µM 13% | [3]; at 1.2 µM -7% | [3]; at 3.7 µM -9% | [3]; [16] -1% and 2% | [3]; at 11.0 µM -8% | [3]; at 33.0 µM 27% | [4]; at 1.2 µM -1% | [4]; at 3.7 µM 2% | [4]; [16] -43% and 0% | [4]; at 11.0 µM 6% | [4]; at 33.0 µM 47% | [5]; at 1.2 µM 6% | [5]; at 3.7 µM 4% | [5]; at 11.0 µM 9% | [6]; [16] -2% and 9% | [9]; at 1.2 µM 5% | [9]; at 3.7 µM -2% | [9]; [16] -7% and 0% | [9]; at 11.0 µM -4% | [9]; at 33.0 µM 13% | [10]; at 1.2 µM 9% | [10]; at 3.7 µM 14% | [10]; at 11.0 µM 13% | [11]; at 1.2 µM -6% | [11]; at 3.7 µM -1% | [11]; at 11.0 µM 2% | [11]; at 33.0 µM 46% | [12]; at 1.2 µM -3% | [12]; at 3.7 µM -11% | [12]; at 11.0 µM -1% | [12]; at 33.0 µM 60% | [13]; [16] -3% and 7% | [14]; at 1.2 µM -6% | [14]; at 3.7 µM 1% | [14]; at 11.0 µM 2% | [14]; at 33.0 µM 18%
active: [15]; at 100.0 µM 98% | [2]; at 100.0 µM 98% | [3]; at 50.0 µM 98.5% and 92.5% | [3]; at 100.0 µM 98% | [4]; at 50.0 µM 99% and 94.2% | [4]; at 100.0 µM 98% | [5]; at 33.0 µM 74% | [5]; at 100.0 µM 99% | [6]; at 50.0 µM 93.9% and 93.2% | [9]; at 50.0 µM 99.3% and 93.2% | [9]; at 100.0 µM 98% | [10]; at 33.0 µM 70% | [10]; at 100.0 µM 99% | [11]; at 100.0 µM 99% | [12]; at 100.0 µM 98% | [13]; at 50.0 µM 98.4% and 91.7% | [14]; at 100.0 µM 98%
18% (inactive) and 99% (active): [9]; [17]
